Experimental data from PubChem BioAssay AID602 (SRMLSC, 2007).
Out of some 85,000 compounds screened, about 35 (0.04%) were called active.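 How the source made its calls: active means viability drop by adding the cancer drug above about 55%, with treated viability meeting a 40% cutoff (limit read from the data); inactive means the rest, inconclusive results apart.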 Only a selection was taken, and actives are over-represented in it overall.

Test: reversal of MRP1-mediated doxorubicin resistance, primary screen, H69AR cells, doxorubicin co-treatment (AID 602);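 on differential viability (reversal): larger differential means the compound sensitizes cells more to doxorubicin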
Details: CellTiter-Glo, 72 h, at 10 µM; for differential viability (reversal): stronger effect = higher value
[1] = H69AR cells + 2 uM doxorubicin, measured here: viability with 2 uM doxorubicin, stronger effect = lower value
[2] = H69AR cells, measured here: cytotoxicity without doxorubicin

| Structure (SMILES) | differential viability (reversal) (H69AR cells + 2 uM doxorubicin) | viability [1] | viability [2] |
| --- | --- | --- | --- |
| Cn1c(O)c(C=NCCN2CCNCC2)c(=O)n(C)c1=O | 8.13% (inactive) | 85.1% | 93.2% |
| CCN(N=Nc1nonc1OC)c1nonc1OC | 9.43% (inactive) | 86.2% | 95.7% |
| CSC1=NP(=S)(SC)N(C)c2nc3n(c21)CCC3 (stereo not given) | 57.9% (active) | 27.2% | 85.1% |
| CCOc1ccc(CN(CCCl)CCCl)cc1C(=O)OC | -29% (inactive) | 83.1% | 54.1% |
| CC(=O)NC(=O)NC(C)Cc1ccccc1 (stereo not given) | -9.72% (inactive) | 96.7% | 87% |
